Experimental findings from PubChem BioAssay (EPA / NIEHS) are described below.

Activity calls are given as the source filed them. Rule for the calls: active = hit-call score of the fitted dose curve at least 0.9, where 1 is the maximum; inactive = score below 0.9.

The assay in a line: Tanguay_ZF_120hpf_MORT: Oregon State University Tanguay Lab 120 Hour Post-fertilization zebrafish Assay for Mortality (AID 2284399). As for the experimental part:
Tanguay_ZF_120hpf is a whole embryo, multiplexed endpoint assay using zebrafish larvae exposed for 120 hours post fertilization on a 96-well plate.Tanguay_ZF_120hpf_MORT is one of one assay component(s) measured or calculated from the Tanguay_ZF_120hpf assay. It is designed to make measurements of zebrafish development as detected with brightfield microscopy of developing zebrafish embryos.Data from the assay component Tanguay_ZF_120hpf_MORT was analyzed into 1 assay endpoints. This assay endpoint, Tanguay_ZF_120hpf_MORT, was analyzed in the positive analysis fitting direction relative to DMSO as the negative control and baseline of activity. Using a type of viability reporter, gain-of-signal activity can be used to understand changes in developmentals as they relate to the whole embryo. To generalize the intended target to other relatable targets, this assay endpoint is annotated to the zebrafish development intended target family, where the subfamily is embryonic mortality.
Zebrafish husbandry: Tropical 5D wild-type adult zebrafish were housed in at an approximate density of 1000 per 100 gallon tank at the Sinnhuber Aquatic Research Laboratory, Oregon State University, Corvallis, OR. Each tank was kept at standard laboratory conditions of 28C on a 14-h light/10-h dark photoperiod in fish water consisting of reverse osmosis water supplemented with a commercially available salt (Instant Ocean). Spawning funnels were placed into the tanks the night prior, and embryos were collected and staged. To increase bioavailability, the chorion was enzymatically removed using pronase (63.6mg/ml, >/= 3.5U/mg, Sigma-Aldrich: P5147) at 4 hours post fertilization (hpf) using a custom automated dechorionator.Chemical exposures: Six hpf dechorionated embryos were placed 1 embryo per well in a 96-well plate prefilled with 90 ul of EM using automated embryo placement systems (AEPS). Ten microliters of each row of dilution plate 2 was added to 2 exposure plates. The final DMSO concentration used was 0.64% (vol/vol). Thirty-two embryos were also exposed to 5uM trimethyltin chloride (positive control). Plates were sealed to prevent evaporation and foil covered to reduce light exposure and kept in a 28C incubator. Embryos were statically exposed until 120 hpf. At 24 hpf, embryos were assessed for photomotor response using a custom photomotor response analysis tool (PRAT) and for developmental toxicity endpoints (MO24: mortality at 24 hpf, DP: developmental progression, SM: spontaneous movement, and NC: notochord distortion). At 120 hpf, locomotor activity was measured using Viewpoint Zebralab and assessed for 13 endpoints. Zebrafish acquisition and analysis program (ZAAP), a custom program designed to inventory, acquire, and manage zebrafish data, was used to collect developmental endpoints as either present or absent (i.e., binary responses were recorded). If mortality occurred for an embryo (at either 24 or 120 hpf), the non-mortality endpoints were not measured.
`OCC(F)(F)OC(F)(F)C(F)(F)OC(F)(F)C(F)(F)OC(F)(F)F`: the call was inactive.
On the same count and under the same terms, in the case of `OCC(F)(F)OC(F)(F)C(F)(F)OC(F)(F)CO` it was “inactive”.
On to `C=CC(=O)OCC(F)(F)C(F)F`, for which the AC50 (commonly the concentration giving half of the maximal activity seen) was 64 µM (active).
As to `O=C(O)C(F)(F)OC(F)(F)C(F)(F)OC(F)(F)C(=O)O`, the call was inactive.
The same measure, in the same setting: in the case of `FC(F)(F)C(F)(C(F)(F)F)C(F)(F)C(F)(F)CC1CO1` (centres undefined) it was “inactive”.
For the compound `O=C(O)C(F)(F)C(F)(F)C(=O)O`, the compound was called inactive.
Consider `NC(=O)C(F)(F)C(F)(F)F`, for which the compound was called inactive.
Turning to `COC(=O)C(F)(F)C(F)(F)OC(F)(C(F)(F)F)C(F)(F)OC(F)=C(F)F` (centres undefined), the AC50 is 22.2 µM (active).
Consider `CC(O)C(F)(F)C(F)(F)F` (centres undefined), for which the result was inactive.
With `OCC(F)(F)OC(F)(F)C(F)(F)OC(F)(F)C(F)(F)OC(F)(F)CO`, the AC50 is 57.6 µM (active).
Take `O=S(=O)(F)C(F)(F)C(F)(F)C(F)(F)C(F)(F)C(F)(F)C(F)(F)C(F)(F)C(F)(F)F`: the compound was classed as inactive.
In the case of `O=C(O)C=CC(F)(C(F)(F)F)C(F)(F)F`, the outcome was inactive.
As for `O=C(O)C(F)(F)OC(F)(F)C(F)(F)OC(F)(F)F`, the result was inactive.
`O=C(O)C(F)(OC(F)(F)C(F)(F)C(F)(F)F)C(F)(F)F` (centres undefined): the compound was classed as inactive.
